Test results reported in the supplement of paper PMC11732987, “Enantioselective OTUD7B fragment discovery through chemoproteomics screening and high-throughput optimisation” (Communications Chemistry, 2025).

Assays:
Assay in all cases: log2 ratio of Biotin-Ahx-Ub-VS probe labelling (fragment/DMSO); higher = less target engagement (more negative = stronger competition), active = hit call of the paper (q ≤ 0.05, log2 ratio ≤ -1)
Conditions in all cases: compound concentration: 200 uM; treatment time: 3 h
USP34 = USP34 (UniProt Q70CQ2)
Sequence of USP34 (Q70CQ2 whole entry, the tested form may be a part): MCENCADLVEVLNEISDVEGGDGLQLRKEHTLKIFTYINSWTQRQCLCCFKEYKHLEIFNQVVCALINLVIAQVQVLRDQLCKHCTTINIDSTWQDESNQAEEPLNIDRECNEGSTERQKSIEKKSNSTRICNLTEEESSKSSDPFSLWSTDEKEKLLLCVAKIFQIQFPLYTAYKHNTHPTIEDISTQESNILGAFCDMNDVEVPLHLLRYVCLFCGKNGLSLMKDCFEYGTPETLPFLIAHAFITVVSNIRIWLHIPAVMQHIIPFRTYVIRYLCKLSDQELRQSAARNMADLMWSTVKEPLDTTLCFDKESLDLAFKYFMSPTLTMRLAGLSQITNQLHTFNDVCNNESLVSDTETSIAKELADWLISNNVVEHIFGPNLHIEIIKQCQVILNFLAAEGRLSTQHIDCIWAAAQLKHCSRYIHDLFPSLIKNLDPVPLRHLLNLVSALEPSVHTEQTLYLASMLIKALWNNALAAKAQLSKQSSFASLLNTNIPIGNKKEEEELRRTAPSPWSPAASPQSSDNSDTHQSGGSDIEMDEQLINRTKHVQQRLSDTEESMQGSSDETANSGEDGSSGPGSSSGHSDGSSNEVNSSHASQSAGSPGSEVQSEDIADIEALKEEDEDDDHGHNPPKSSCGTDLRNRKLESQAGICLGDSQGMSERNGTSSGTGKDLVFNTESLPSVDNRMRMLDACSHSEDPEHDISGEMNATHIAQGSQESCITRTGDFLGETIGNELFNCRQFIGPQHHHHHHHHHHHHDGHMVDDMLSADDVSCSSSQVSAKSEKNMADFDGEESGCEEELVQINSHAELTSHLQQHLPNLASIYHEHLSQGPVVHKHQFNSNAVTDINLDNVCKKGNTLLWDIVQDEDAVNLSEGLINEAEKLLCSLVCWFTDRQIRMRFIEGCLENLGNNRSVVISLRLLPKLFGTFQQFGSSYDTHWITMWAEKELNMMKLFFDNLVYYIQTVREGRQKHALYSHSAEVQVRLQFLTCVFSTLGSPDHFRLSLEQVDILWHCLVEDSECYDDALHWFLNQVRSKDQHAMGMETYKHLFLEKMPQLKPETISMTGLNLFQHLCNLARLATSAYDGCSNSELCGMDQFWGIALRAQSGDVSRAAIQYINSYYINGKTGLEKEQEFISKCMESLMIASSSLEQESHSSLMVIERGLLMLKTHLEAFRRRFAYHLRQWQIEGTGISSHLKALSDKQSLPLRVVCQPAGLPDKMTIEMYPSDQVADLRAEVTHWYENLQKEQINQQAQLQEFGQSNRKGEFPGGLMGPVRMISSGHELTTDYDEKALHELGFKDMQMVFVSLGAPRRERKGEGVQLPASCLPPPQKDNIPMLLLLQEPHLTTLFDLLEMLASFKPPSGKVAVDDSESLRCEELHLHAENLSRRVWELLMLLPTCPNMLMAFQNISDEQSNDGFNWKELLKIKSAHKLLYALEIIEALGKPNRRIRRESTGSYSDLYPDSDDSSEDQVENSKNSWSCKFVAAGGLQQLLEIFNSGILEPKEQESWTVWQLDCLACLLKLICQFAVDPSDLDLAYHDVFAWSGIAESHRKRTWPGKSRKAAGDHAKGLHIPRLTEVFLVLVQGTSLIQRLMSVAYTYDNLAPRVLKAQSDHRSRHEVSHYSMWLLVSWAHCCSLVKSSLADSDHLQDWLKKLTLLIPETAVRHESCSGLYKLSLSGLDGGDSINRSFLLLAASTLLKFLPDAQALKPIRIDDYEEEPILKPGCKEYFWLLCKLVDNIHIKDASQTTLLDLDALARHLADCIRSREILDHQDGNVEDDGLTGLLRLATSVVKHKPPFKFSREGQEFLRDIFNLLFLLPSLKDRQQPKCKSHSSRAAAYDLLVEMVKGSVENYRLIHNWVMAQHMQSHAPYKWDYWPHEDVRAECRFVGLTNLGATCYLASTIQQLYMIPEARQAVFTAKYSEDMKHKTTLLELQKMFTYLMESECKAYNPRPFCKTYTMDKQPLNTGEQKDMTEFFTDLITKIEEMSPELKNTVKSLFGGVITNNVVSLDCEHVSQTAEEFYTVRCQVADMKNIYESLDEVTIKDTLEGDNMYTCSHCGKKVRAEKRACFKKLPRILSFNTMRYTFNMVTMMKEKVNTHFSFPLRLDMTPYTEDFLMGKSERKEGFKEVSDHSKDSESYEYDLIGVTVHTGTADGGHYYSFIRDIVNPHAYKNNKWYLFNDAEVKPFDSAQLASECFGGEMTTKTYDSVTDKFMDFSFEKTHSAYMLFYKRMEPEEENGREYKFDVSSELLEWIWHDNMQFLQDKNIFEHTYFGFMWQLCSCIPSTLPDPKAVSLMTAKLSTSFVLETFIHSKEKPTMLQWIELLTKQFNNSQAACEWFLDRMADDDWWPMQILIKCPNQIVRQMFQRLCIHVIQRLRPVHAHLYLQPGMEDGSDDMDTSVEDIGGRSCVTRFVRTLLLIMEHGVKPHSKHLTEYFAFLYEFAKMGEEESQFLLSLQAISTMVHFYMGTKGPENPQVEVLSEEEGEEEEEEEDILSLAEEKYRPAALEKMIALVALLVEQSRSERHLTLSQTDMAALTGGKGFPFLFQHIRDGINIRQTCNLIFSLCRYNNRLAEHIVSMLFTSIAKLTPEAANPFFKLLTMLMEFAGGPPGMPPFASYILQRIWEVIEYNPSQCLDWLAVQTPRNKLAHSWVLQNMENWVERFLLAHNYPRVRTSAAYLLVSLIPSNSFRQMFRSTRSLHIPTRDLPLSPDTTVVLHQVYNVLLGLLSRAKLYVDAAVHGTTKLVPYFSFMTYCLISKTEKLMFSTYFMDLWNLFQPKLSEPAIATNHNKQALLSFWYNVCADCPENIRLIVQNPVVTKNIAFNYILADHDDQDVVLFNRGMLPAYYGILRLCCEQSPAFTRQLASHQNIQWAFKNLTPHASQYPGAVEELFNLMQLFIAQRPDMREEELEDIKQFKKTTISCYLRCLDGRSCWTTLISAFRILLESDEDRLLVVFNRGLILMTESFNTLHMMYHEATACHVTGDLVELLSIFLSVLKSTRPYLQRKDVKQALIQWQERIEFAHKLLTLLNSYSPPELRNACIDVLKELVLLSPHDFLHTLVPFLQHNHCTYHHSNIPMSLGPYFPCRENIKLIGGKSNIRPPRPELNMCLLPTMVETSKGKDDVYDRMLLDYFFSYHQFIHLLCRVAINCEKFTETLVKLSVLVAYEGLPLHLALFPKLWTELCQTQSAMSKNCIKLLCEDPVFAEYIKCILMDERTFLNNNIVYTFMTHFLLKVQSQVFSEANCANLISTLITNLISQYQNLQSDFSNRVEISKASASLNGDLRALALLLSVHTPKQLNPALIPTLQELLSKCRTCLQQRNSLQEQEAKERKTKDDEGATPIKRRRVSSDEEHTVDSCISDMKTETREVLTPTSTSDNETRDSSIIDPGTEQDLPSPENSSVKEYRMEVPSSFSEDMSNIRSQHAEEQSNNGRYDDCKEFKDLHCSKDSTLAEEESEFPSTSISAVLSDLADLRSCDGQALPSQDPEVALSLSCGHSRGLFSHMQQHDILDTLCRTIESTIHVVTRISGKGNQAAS
Procedure, shortened: (§1)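 The table lists average log2 ratios of fragment over vehicle, from an unpaired t-test on global-median-normalised Spectronaut label-free quantities. Proteins with ≥2 unique peptides were used. Samples were HEK293T lysate (495 µg) treated in triplicate with fragment at 200 µM or vehicle for 3 h, then with Biotin-Ahx-Ub-VS (0.5 µM final) for 1 h, with labelled DUBs NeutrAvidin-enriched and run by diaPASEF LC-MS/MS.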

USP36 = target: T1, USP36 (UniProt Q9P275)
T1 sequence (whole entry): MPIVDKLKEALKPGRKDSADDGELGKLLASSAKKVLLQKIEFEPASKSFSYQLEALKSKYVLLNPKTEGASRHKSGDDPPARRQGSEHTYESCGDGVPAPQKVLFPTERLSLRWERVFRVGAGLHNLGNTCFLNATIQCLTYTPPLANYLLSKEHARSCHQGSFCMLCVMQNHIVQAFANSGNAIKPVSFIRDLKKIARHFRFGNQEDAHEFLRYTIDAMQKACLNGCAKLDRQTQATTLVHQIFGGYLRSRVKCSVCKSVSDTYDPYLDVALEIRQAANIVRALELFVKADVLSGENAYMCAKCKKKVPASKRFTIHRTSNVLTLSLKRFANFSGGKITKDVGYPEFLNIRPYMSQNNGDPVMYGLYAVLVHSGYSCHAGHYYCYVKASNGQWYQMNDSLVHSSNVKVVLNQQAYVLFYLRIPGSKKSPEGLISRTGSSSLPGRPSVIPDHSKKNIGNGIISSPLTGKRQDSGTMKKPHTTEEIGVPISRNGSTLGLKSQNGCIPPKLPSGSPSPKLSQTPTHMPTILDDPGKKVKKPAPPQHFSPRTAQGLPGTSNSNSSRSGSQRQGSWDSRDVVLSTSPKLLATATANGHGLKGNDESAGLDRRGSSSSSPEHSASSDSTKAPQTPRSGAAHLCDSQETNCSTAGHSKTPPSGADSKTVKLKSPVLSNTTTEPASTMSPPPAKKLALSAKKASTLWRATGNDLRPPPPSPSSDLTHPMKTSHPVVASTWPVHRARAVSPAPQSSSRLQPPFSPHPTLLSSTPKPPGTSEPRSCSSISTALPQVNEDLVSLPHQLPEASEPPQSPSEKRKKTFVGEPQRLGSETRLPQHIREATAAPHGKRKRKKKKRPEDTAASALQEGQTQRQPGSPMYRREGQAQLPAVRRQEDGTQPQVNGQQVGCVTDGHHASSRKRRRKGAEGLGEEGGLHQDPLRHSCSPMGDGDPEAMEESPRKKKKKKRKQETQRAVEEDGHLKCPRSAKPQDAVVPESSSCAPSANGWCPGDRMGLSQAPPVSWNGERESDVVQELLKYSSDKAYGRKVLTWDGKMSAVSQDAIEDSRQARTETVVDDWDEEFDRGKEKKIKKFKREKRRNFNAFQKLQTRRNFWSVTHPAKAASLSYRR
Procedure, shortened: as §1

USP38 = target: T2, USP38 (UniProt Q8NB14)
T2 sequence (whole entry): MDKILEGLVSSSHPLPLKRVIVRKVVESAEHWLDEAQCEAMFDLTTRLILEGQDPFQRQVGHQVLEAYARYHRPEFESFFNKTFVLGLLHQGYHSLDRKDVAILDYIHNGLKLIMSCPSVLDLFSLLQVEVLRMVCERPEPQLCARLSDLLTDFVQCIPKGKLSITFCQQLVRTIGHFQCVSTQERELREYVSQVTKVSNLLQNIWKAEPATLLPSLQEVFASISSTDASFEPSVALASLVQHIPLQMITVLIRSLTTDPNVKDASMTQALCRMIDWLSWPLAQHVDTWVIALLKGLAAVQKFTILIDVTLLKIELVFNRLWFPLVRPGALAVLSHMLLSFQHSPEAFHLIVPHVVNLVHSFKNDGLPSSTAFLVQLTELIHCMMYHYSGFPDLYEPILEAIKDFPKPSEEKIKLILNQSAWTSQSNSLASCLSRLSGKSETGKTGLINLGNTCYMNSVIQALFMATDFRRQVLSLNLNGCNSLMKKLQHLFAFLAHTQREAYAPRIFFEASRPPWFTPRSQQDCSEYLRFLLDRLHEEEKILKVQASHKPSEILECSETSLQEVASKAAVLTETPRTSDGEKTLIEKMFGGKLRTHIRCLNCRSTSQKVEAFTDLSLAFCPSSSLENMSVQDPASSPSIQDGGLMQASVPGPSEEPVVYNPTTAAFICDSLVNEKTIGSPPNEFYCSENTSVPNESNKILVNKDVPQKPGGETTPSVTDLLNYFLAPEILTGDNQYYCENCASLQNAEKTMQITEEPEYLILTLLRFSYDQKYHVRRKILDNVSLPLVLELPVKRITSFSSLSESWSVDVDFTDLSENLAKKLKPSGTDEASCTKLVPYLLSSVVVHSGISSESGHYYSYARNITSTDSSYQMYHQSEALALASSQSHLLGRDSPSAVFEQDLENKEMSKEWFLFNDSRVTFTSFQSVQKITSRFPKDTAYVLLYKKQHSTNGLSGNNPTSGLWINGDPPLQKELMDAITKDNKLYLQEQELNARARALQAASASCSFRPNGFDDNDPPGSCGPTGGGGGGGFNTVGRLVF
Procedure, shortened: as §1

USP39 = target: T3, USP39 (UniProt Q53GS9)
T3 sequence (whole entry): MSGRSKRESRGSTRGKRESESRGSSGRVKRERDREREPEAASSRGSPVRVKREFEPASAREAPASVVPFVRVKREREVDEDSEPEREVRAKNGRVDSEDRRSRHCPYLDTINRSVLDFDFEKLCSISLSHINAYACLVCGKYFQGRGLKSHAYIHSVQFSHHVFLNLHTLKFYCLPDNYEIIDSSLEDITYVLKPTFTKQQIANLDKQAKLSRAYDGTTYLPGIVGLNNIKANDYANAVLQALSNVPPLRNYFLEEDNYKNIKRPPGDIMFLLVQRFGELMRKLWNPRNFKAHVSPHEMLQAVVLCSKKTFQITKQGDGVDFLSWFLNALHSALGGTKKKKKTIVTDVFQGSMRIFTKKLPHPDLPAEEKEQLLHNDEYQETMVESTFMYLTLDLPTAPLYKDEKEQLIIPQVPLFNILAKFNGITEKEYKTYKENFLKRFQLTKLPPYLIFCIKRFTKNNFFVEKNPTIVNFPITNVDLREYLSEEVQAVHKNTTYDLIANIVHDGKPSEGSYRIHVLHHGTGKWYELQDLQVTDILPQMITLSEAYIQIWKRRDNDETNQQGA
Procedure, shortened: as §1

USP4 = target: T4, USP4 (UniProt Q13107)
T4 sequence (whole entry): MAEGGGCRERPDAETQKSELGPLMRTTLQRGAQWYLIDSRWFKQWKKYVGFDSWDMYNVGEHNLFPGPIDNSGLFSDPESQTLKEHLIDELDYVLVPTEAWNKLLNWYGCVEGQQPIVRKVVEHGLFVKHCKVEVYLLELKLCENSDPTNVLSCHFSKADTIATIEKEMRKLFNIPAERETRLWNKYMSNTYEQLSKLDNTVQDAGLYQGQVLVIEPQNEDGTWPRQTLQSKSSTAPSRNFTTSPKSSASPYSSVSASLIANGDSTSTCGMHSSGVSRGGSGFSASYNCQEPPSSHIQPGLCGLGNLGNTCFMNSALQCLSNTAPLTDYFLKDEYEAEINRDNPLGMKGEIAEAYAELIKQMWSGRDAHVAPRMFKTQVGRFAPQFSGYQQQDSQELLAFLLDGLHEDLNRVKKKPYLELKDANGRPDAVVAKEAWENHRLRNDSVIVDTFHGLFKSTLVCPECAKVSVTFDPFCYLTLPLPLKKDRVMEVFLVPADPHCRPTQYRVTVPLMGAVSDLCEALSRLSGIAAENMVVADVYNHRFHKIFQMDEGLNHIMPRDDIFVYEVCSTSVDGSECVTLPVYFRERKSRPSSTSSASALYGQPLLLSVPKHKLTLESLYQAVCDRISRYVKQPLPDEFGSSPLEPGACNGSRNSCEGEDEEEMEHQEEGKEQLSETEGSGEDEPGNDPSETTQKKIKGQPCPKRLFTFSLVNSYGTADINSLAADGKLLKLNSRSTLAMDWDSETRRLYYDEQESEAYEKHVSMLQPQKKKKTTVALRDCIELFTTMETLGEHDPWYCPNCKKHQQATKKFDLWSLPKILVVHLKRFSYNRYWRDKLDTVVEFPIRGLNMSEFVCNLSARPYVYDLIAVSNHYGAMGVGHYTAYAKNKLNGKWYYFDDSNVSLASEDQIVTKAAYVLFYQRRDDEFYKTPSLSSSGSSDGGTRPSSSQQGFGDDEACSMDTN
Procedure, shortened: as §1

Measured: log2 ratio of Biotin-Ahx-Ub-VS probe labelling

Cc1cccc(C)c1NC(=O)CCl
inactive: USP34 -0.0998 | USP36 -0.33 | USP38 -0.0307 | USP39 0.204 | USP4 -0.132
